96 compounds from PubChem BioAssay AID1259389 (Center for Chemical Genomics, University of Michigan, 2018) can be followed below.

Out of some 100,000 compounds screened, about 620 (0.62%) were called active. Rule for the calls: active = z-score of 3 or more in at least 2 runs; inactive = the rest. Many of the other results were omitted from the sample, so actives are more common in it than they were.

A short description of the experiment: TAR RNA-Tat peptide displacers, HIV-1, primary screen, biochemical, FRET, FAM/TAMRA-labeled Tat (AID 1259389). Conditions: HIV-1 TAR RNA, Tat peptide displacement FRET; stronger effect = higher value.
For `CCC1Sc2ccc(S(=O)(=O)CCC(=O)NCCc3sccc3C)cc2NC1=O` (stereo unspecified), the z-score was -0.87 (inactive). With `Cc1ccc(S(=O)(=O)Nc2ccc3[nH]c(=O)oc3c2)cc1C` the figure was 0.9 (inactive); with `Cc1ccc(-c2nnc3sc(-c4ccccn4)nn23)cc1`, 1.2 (inactive).

On to `CCOc1ccc(C2CC(=O)N3CN(c4ccc(OC)cc4OC)CSC3=C2C#N)cc1OC` (stereo unspecified), for which the z-score was -4.55 (inactive). With `CCN(c1cccc(C)c1)c1c(-c2ccc(C)c(C)c2)c(=O)c1=O` the figure was 1.19 (inactive); with `CN(C)c1ccc(NC(=O)CSc2nc(-c3ccco3)cc(C(F)(F)F)n2)cc1`, 0.28 (inactive); with `CNC(=O)c1c(NC(=O)CCSc2ccccc2)sc2c1CCC2`, 0.4 (inactive). Consider `O=C(Nc1nc2nc(-c3ccccc3)cc(=O)n2[nH]1)C1CC1`, for which the z-score is 2.82 (inactive). The result for `CSc1cccc(NC(=O)N2c3ccccc3NC3=C(C(=O)CCC3)C2c2ccco2)c1` (stereo unspecified) reads 0.6 (inactive); that for `C=C(C)Cn1c(CN2CCOCC2)nc2ccccc21`, 0.03 (inactive). Turning to `O=C(c1cc(-c2ccccc2)n[nH]1)N1CCn2c1nc1ccccc12`, the z-score was 0.42 (inactive). With `COC(=O)c1cc2n(n1)CC(C)(C(=O)NC1CCC(C)CC1)N(CCc1cccs1)C2=O` (stereo unspecified) the figure was 0.65 (inactive); with `COc1cc(Br)c(CCn2c(=O)[nH]c(=O)c3sc(N)nc32)cc1OC`, 28.5 (active); with `Cc1ccc2cc(-c3noc(CC(C)C)n3)c(=O)[nH]c2c1`, -1.58 (inactive). With `Cc1cc(C)cc(NC2c3ncccc3C(=O)N2c2ccccc2)c1` (stereo unspecified) the figure was -1.21 (inactive). With `CSc1cccc(NC(=O)CSc2nnc(C)n3c2cc2oc(C)cc23)c1` the figure was 0.7 (inactive); with `O=C(NCc1ccc2c(c1)OCO2)c1sc2ncccc2c1-n1cccc1`, 0.34 (inactive); with `CN1C(C(=O)NCc2ccccc2)=CC(c2ccc3c(c2)OCO3)=NS1(=O)=O`, 3.21 (active). Regarding `CC1CCCCN1CCCNC(=O)c1noc2c1CCc1sccc1-2` (stereo unspecified), the z-score is 1.13 (inactive). Take `Cc1cccc(C)c1OCc1cc(=O)n2nc(-c3ccco3)sc2n1`: the z-score was 36.5 (active). As to `O=C(O)C1Nc2ccc(Cl)cc2C2C=CCC12` (stereo unspecified), the z-score was 42 (active).

Turning to `Cc1ccsc1CCNC(=O)CCS(=O)(=O)c1ccc2c(c1)CC(C)N2C(=O)C1CC1` (stereo unspecified), the z-score was -0.02 (inactive).

On to `C#CCSc1nc2c(c(=O)[nH]1)C(c1ccc(OCCCC)cc1)CC(=O)N2` (stereo unspecified), for which the z-score was -0.97 (inactive). Turning to `O=S(=O)(c1ccc(Cl)cc1)c1nnn2c1nc(NC1CCCC1)c1sccc12`, the z-score is 7.09 (active). The result for `CCOC(=O)N1CCN(c2cc(NCCO)c3c4c(onc24)-c2ccccc2C3=O)CC1` reads 2.61 (inactive); that for `Oc1ccc2ncccc2c1C(Nc1ccccn1)c1cccc(Br)c1` (stereo unspecified), 10.7 (inactive); that for `Cc1nc2c3cccnc3nn2c(C)c1CCC(=O)NC1CCCCC1`, 0.03 (inactive).

With `Cc1nc2ccccc2n1CCNS(=O)(=O)c1ccc2c(c1)oc(=O)n2C`, the z-score was 3.26 (active). The result for `O=C(NC1CCCC1)c1ccc2c(=O)[nH]c3c(C(=O)NCC4CCCO4)sc(=S)n3c2c1` (stereo unspecified) reads 9.34 (inactive); that for `O=C(Nc1ccccc1Br)c1cnn(-c2ccccc2)c1-n1cccc1`, 1.05 (inactive); that for `C[C@@H]1O[C@@H](O[C@H]2[C@@H](Oc3cc(O)c4c(c3)O[C@H](c3ccc(O)cc3)CC4=O)O[C@H](CO)[C@@H](O)[C@@H]2O)[C@H](O)[C@H](O)[C@H]1O`, 2.09 (inactive). Regarding `COc1ccccc1C1Nc2ccc(C(=O)O)cc2C2C3CCC(C3)C12` (stereo unspecified), the z-score was 8.02 (inactive).

As to `Cc1cc(=O)oc2c1c(C)nn2-c1ccc(Cl)cc1`, the z-score is 6 (active). `COc1ccc(Cl)cc1N1CC(O)=C(c2nc3ccccc3n2C)C1=N`: the z-score is 0.34 (inactive).

Consider `CC(=O)N1N=C(c2cc(C3CC3)nc3ccccc23)OC1c1ccc([N+](=O)[O-])s1` (stereo unspecified), for which the z-score was 2.1 (inactive). For the compound `O=C(Cn1c(=O)sc2ccccc21)NCCC1=CCCCC1`, the z-score is 0.76 (inactive).

As to `Cn1cc(NC(=O)Nc2cccc(Cl)c2)c2ccccc2c1=O`, the z-score is -0.05 (inactive). The result for `Nc1cc(=O)nc(SCc2ccccc2)n1Cc1ccco1` reads 0.7 (inactive); that for `COc1cccc(C2CC(=O)N3CN(c4ccc(Br)cc4)CSC3=C2C#N)c1` (stereo unspecified), -2.72 (inactive).

Turning to `Cc1ccc(C)c(N2CCN(c3ncnc4sc(C(=O)O)c(C)c34)CC2)c1`, the z-score was 4.41 (active). With `COC(=O)c1ccc(N2CSC3=C(C#N)C(c4ccc(Cl)cc4)CC(=O)N3C2)cc1` (stereo unspecified) the figure was -0.23 (inactive); with `COC(=O)c1cccc(N2C(=O)C3C4C=CC(CC4)C3C2=O)c1` (stereo unspecified), -0.18 (inactive); with `CCOC(=O)c1[nH]c(C)c(C(=O)NC2CCCC(C)C2C)c1C` (stereo unspecified), 0.78 (inactive). With `O=C(Nc1nccs1)c1cc(-c2ccc(Cl)cc2)on1` the figure was 15.3 (inactive); with `C[C@@H]1O[C@@H](OC[C@H]2O[C@@H](Oc3cc(O)c4c(c3)O[C@H](c3ccc(O)c(O)c3)CC4=O)[C@H](O)[C@@H](O)[C@@H]2O)[C@H](O)[C@H](O)[C@H]1O`, 3.52 (active); with `COc1cccc(-c2nc(-c3cc4cc(C)ccc4[nH]c3=O)no2)c1`, 0.22 (inactive). With `Cc1cc2nc(COC(=O)c3ccccc3Cl)cc(=O)n2o1` the figure was 0.42 (inactive); with `Cn1c(=O)oc2cc(S(=O)(=O)CCC(=O)Nc3cccc(F)c3)ccc21`, 0.47 (inactive). For `CC(C)NC(=O)NCCn1cnc2cc(C(=O)N(C)C)ccc21`, the z-score is -0.27 (inactive).

With `CCOc1ccc2nc(Nc3ncc4c(n3)CC(c3ccco3)CC4=O)nc(C)c2c1` (stereo unspecified), the z-score was 13.8 (active). The result for `CCc1cccc(NS(=O)(=O)c2ccc(/C=C/c3onc(C)c3[N+](=O)[O-])cc2)c1` reads 1.16 (inactive). With `CCC1CN(C(=O)Nc2ccccc2)c2ccccc2O1` (stereo unspecified) the figure was 1.11 (inactive). The result for `Cc1ccc(S(=O)(=O)Nc2ccc3c(c2)oc(=O)n3C)cc1` reads 1.19 (inactive); that for `O=C(NC1CCCCC1)c1ccc(CNc2c(N3CCCC3)c(=O)c2=O)cc1`, 2.73 (inactive); that for `C=CCOc1ccc(C2c3c(oc4ccc(F)cc4c3=O)C(=O)N2CCOC)cc1` (stereo unspecified), 2.08 (inactive). Take `O=C(CSc1ccc(-c2ccccn2)nn1)Nc1ccccc1`: the z-score is 2.09 (inactive). With `CCc1c(CN2CCN(Cc3ccccc3)CC2)csc1C` the figure was 1.69 (inactive); with `Cc1noc2ncnc(N3CCCC(C(=O)Nc4ccccn4)C3)c12` (stereo unspecified), 0.85 (inactive). On to `O=C1CCCC2=C1C(c1cccs1)N(C(=O)CCC(=O)N1CCOCC1)c1ccccc1N2` (stereo unspecified), for which the z-score was 0.78 (inactive). The result for `O=C1C(=O)N(CCCN2CCOCC2)C(c2ccc(F)cc2)/C1=C(\O)c1ccc(F)cc1` (stereo unspecified) reads -0.23 (inactive); that for `CN(C)CCCNc1oc(-c2ccc(S(=O)(=O)N3CCc4ccccc4C3)cc2)nc1C#N`, 11.4 (active); that for `COC(=O)c1ccc([C@@H]2Nc3ccc(F)cc3[C@@H]3C=CC[C@@H]32)cc1`, 1.86 (inactive). With `CCCSc1ncc(CO)n1Cc1ccccc1` the figure was 1.26 (inactive); with `CCOC(=O)c1noc2nc(C)nc(Nc3ccccc3)c12`, 0.17 (inactive); with `COc1cccc(Nc2c(O)c(=O)c2=O)c1`, -0.8 (inactive). The result for `Cc1c2c(c(O)c3c(O)cccc13)C(=O)OC2[C@@H]1C(N(C)C)C(O)=C(C(N)=O)C(=O)[C@H]1O` (stereo partly specified) reads 31 (active); that for `O=C(NCc1cccnc1)c1ccc(CN2CC(=O)N3CCCC3C2=O)cc1` (stereo unspecified), 1.95 (inactive); that for `COc1cccc(OCc2cc(=O)n3nc(C)sc3n2)c1`, -0.36 (inactive).

For `COc1ccc(C2CC(=O)C3=C(C2)Nc2ccccc2NC3c2cccc(Cl)c2)cc1` (stereo unspecified), the z-score is -1.58 (inactive). The result for `CC1CCN(S(=O)(=O)c2ccc3[nH]c(=O)ccc3c2)CC1` reads -0.99 (inactive).

Take `Cc1cccc(C(=O)OCc2cc(=O)n3nc(C)sc3n2)c1`: the z-score is -0.36 (inactive). With `COc1cc(C2CC(=O)N3CN(c4ccccc4)CSC3=C2C#N)ccc1O` (stereo unspecified) the figure was 31.5 (active); with `O=c1[nH]c(-c2cccc(Cl)c2)nc2c1Cc1cc(F)ccc1O2`, 1.31 (inactive); with `CCC(C)NC(=O)Cn1c(=O)n(CC2CCC(C(=O)N3CCCC3)CC2)c(=O)c2sccc21` (stereo unspecified), 0.29 (inactive). With `O=S(=O)(c1ccc(Cl)cc1)N(Cc1nc(-c2ccccc2)no1)C1CCCCC1` the figure was -0.39 (inactive). With `Cc1ccc(-c2ncnc3c(C#N)c4ccccn4c23)cc1` the figure was 2.39 (inactive); with `CCC(CC)C(=O)Nc1ccc(OCc2cc(=O)n3cccc(C)c3n2)cc1`, 2.07 (inactive); with `O=C1COc2cc(S(=O)(=O)CCC(=O)N3CCCC3)c(Cl)cc2N1`, 0.78 (inactive). For the compound `COc1cc(C2CC(=O)N3CN(c4ccc(Br)cc4)CSC3=C2C#N)ccc1O` (stereo unspecified), the z-score is 24.7 (active). With `Cc1ccc(C2CC(c3cccc(C)c3)n3nc(N)nc3N2)cc1` (stereo unspecified) the figure was 0.73 (inactive); with `Cc1cc(NCc2cccs2)n2nc(Cc3cccc(F)c3)nc2n1`, 1.34 (inactive); with `CC1CCCN(C(=O)Cn2c(=O)oc3cc(S(=O)(=O)N4CCCCC4C)ccc32)C1` (stereo unspecified), 1.86 (inactive).

`CC(C)OC(=O)c1ccc(N2CC(O)=C(c3nc4ccccc4n3C)C2=N)cc1`: the z-score is -0.32 (inactive). With `O=c1c(NC2CCCC2)c(-c2ccc3c(c2)CCCC3)c1=O` the figure was -0.58 (inactive).

`CC1CCCCC1NC(=O)C1(C)Cn2c(cc3sccc32)C(=O)N1Cc1ccco1` (stereo unspecified): the z-score was 2.7 (inactive).

Consider `Cc1nnc(NC(=O)CN2C(=O)c3cccnc3Sc3ccccc32)s1`, for which the z-score was 1.32 (inactive). As for `O=C(OCc1cc(=O)n2nc(C3CCCCC3)sc2n1)c1ccccc1`, the z-score is 0.63 (inactive). The result for `CC(CNc1c(-c2ccc(Cl)cc2)c(=O)c1=O)c1ccccc1` (stereo unspecified) reads -0.61 (inactive). The result for `CC1CCC(NC(=O)C2(C)Cn3c(cc4occc43)C(=O)N2c2ccc(Cl)cc2)CC1` (stereo unspecified) reads 5.26 (active); that for `c1ccc(-c2nnc3sc(-c4ccc5c(c4)OCCO5)nn23)cc1`, -0.37 (inactive); that for `O=C(NCc1ccc2c(c1)OCO2)C(=O)c1c[nH]c2ccccc12`, -0.39 (inactive).

Regarding `NC(=O)C1CCN(c2nc3c(S(=O)(=O)c4cccc(Cl)c4)nnn3c3ccsc23)CC1`, the z-score is 0.52 (inactive). In the case of `CC1CCCC(NC(=O)C2(C)Cn3c(cc4occc43)C(=O)N2Cc2ccc3c(c2)OCO3)C1C` (stereo unspecified), the z-score was 6.96 (active). As for `CCCCn1c(C)c(C)c2c1ncn1nc(Cc3ccc(OC)cc3)nc21`, the z-score is 0.12 (inactive). The result for `O=C(CSc1nnc(-c2ccco2)c(-c2ccco2)n1)Nc1ccc(Br)cc1` reads 24.6 (active); that for `O=C(Cn1nc(-c2ccccc2)c2cnc3cc4c(cc3c21)OCCO4)NC1CCCC1`, -0.04 (inactive).
